From PubChem BioAssay (EPA / NIEHS)
Several values for one entry are separate records, joined by “and”; a condition that tells them apart may be missing. Equal entries are not always repeated. Results filed as inconclusive are left out. Activity calls are given as the source filed them. The calls were made as follows, unless noted: active = hit-call score of the fitted dose curve at least 0.9, where 1 is the maximum; inactive = score below 0.9.

Tests used:
[1] = CCTE_Shafer_MEA_dev_mutual_information_norm: CCTE's Neural Network Formation Assay for Mutual Information Normalization, Shafer Lab (AID 2284091)
How it was run: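 Developing rat cortical networks on 16-electrode MEA wells are treated throughout formation (DIV 0–12). Shared electrode information is recorded four times, converted to area-under-curve, and fitted for decreases against DMSO vehicle.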

[2] = CCTE_Shafer_MEA_dev_correlation_coefficient_mean: CCTE's Neural Network Formation Assay for Mean Correlation Coefficient, Shafer Lab (AID 2284093)
How it was run: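 Primary rat cortical neurons on PEI-coated 48-well MEA plates (16 electrodes/well) were exposed from plating day 0 through DIV12, with compound renewed at DIV5 and 9. Pairwise spike correlations were averaged per well; trapezoidal AUC across DIV5, 7, 9, 12.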

[3] = BSK_BT_PBMCCytotoxicity: PBMC Cytotoxicity Assessment in the BioMAP Diversity Plus: BT Assay (AID 2284225); settings: primary human B cells with PBMC;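 also: PBMC viability measured by Alamar Blue dye reduction fluorescence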
How it was run: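 75,000 cells/well; cpd 1 h → SEB + TSST-1 (20 ng/mL final each) → 90 h → Alamar Blue 6 h → fluor. 546/580 nm. DMSO = neg. control/baseline.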

[4] = read-out: Secreted IgG (sIgG), gene 3500; assay: BSK_BT_sIgG: BioMAP Diversity Plus: BT Assay for Secreted IgG (sIgG) Biomarker Activity (AID 2284226); settings: primary human B cells with PBMC
How it was run: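 Secreted IgG from a human primary B cell–PBMC co-culture was measured by ELISA 24 hours after dosing, with DMSO defining baseline activity.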

[5] = BSK_BT_Bcell_Proliferation: Viability Assessment in the BioMAP Diversity Plus: BT Assay for B cell Proliferation (AID 2284227); settings: primary human B cells with PBMC
How it was run: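 Human B cell/PBMC co-culture; test chemical added; 72 h; TCA fix (10%), 0.1% SRB stain, A560 for total protein as a proliferation read-out; positive-direction fit vs DMSO baseline.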

[6] = read-out: Interleukin 6 (IL6), IL6 (gene 3569); assay: BSK_BT_xIL6: BioMAP Diversity Plus: BT Assay for Interleukin 6 (IL6) Biomarker Activity (AID 2284228); settings: primary human B cells with PBMC
How it was run: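 IL-6 secretion measured (Luminex xMAP) in human primary B cell + PBMC co-culture at 24 h of chemical exposure; DMSO served as negative control and activity baseline, with curves fitted for increase.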

[7] = read-out: Interleukin 17A (IL17A), IL17A (gene 3605); assay: BSK_BT_xIL17A: BioMAP Diversity Plus: BT Assay for Interleukin 17A (IL17A) Biomarker Activity (AID 2284229); settings: primary human B cells with PBMC
How it was run: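 Human primary B cells plus PBMC, treated 24 h with chemicals; supernatant IL-17A quantified on Luminex xMAP beads. Gain of signal over DMSO control scored as activity.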

[8] = read-out: Tumor necrosis factor (Homo sapiens) (UniProt P01375); assay: BSK_BT_xTNFa: BioMAP Diversity Plus: BT Assay for Tumor necrosis factor alpha (TNF-alpha) Biomarker Activity (AID 2284230); settings: primary human B cells with PBMC
How it was run: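 Read-out: Luminex xMAP quantitation of secreted TNF-alpha from a B cell/PBMC co-culture 24 h after compound addition. Signal analysed relative to DMSO vehicle, positive fitting direction.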

[9] = read-out: Vascular cell adhesion molecule 1 (VCAM1), VCAM1 (gene 7412); assay: BSK_MyoF_VCAM1: BioMAP Diversity Plus: MyoF Assay for Vascular cell adhesion molecule 1 (VCAM1) Biomarker Activity (AID 2284231); settings: primary human lung fibroblasts
How it was run: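 VCAM-1 levels, lung fibroblasts, ELISA, 24 h exposure, increase scored relative to DMSO.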

[10] = CCTE_Mundy_HCI_hNP1_Pro_ResponderAvgInten: CCTE's Proliferation Assay in human neuroprogenitor cells, Mundy Lab (AID 2284224; active = hit-call score of the fitted dose curve at least 0.9, where 1 is the maximum;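 also: human neural progenitor cells hNP1 derived from WA09 embryonic stem cells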)
How it was run: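 Proliferation was scored as BrdU labelling intensity in human neural progenitors derived from WA09 embryonic cells, measured 26.25 hours after chemical dosing. Activity was fitted relative to DMSO.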

Measured: AC50

Sequence of Tumor necrosis factor (Homo sapiens) (P01375 whole entry, looked up): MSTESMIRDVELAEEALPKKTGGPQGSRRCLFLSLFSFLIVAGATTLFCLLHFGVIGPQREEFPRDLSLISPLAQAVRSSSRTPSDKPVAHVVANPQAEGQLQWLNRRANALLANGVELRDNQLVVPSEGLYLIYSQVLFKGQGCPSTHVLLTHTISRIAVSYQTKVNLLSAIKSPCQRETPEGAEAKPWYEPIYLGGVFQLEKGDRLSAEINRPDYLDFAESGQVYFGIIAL

O=S(=O)(O)CCC(F)(F)C(F)(F)C(F)(F)C(F)(F)F
not listed: [10]
inactive: all other assays above

CN(C(=O)C(F)(F)C(F)(F)C(F)(F)F)[Si](C)(C)C
not listed: [1] | [2] | [10]
inactive: all other assays above

O=C(c1ccccc1)c1ccc(O)cc1O
not listed: [1] | [2] | [10]
inactive: all other assays above

O=C(O)CCC(F)(F)C(F)(F)C(F)(F)C(F)(F)C(F)(F)C(F)(F)C(F)(F)F
active: [4] 3.33 µM and 5.61 µM
not listed: [1] | [2] | [10]
inactive: all other assays above

NC(O)(C(F)(F)F)C(F)(F)F
not listed: [10]
inactive: all other assays above

OCCCC(F)(F)C(F)(F)C(F)(F)C(F)(F)C(F)(F)C(F)(F)C(F)(F)C(F)(F)F
active: [3] 46.4 µM and 23.2 µM | [4] 45.9 µM and 44.5 µM | [5] 43.8 µM and 31.8 µM | [6] 42.7 µM and 21.9 µM | [7] 22.9 µM and 21.7 µM | [8] 37.1 µM and 37 µM | [9] 12.8 µM and 9.88 µM
inactive: [10]

OCC(F)(F)C(F)(F)C(F)(F)CO
not listed: [3] | [8] | [10]
inactive: all other assays above

NC(=O)C(F)(F)C(F)(F)C(F)(F)C(F)(F)C(N)=O
not listed: [3] | [8] | [10]
inactive: all other assays above

OCC(O)CC(F)(F)C(F)(F)C(F)(F)C(F)(F)F (stereo not given)
not listed: [8] | [10]
inactive: all other assays above

OCC(O)CC(F)(F)C(F)(F)C(F)(F)C(F)(F)C(F)(F)C(F)(F)C(F)(F)C(F)(F)F (stereo not given)
not listed: [1] | [2] | [10]
inactive: all other assays above

CCN(CC)c1ccc2c(c1)Oc1cc(N(CC)CC)ccc1C21OC(=O)c2ccccc21
active: [3] 6.15 µM | [4] 6.43 µM | [5] 6.1 µM | [6] 10 µM
inactive: [7] | [8] | [9]

C[C@]12CC[C@H]3C(=CCc4cc(O)ccc43)[C@@H]1CCC2=O
inactive: [3] | [6] | [7] | [8] | [9]
active: [4] 29.1 µM | [5] 26.1 µM

OCC(F)(F)C(F)(F)C(F)(F)C(F)(F)C(F)(F)C(F)(F)CO
not listed: [8] | [10]
inactive: all other assays above

NC(=O)C(F)(F)C(F)(F)C(F)(F)C(F)F
not listed: [3] | [8] | [10]
inactive: all other assays above
